The list is not random: actives were taken first. Their share in the collection is about 3.3%.
USP1-UAF1 inh – blocks the human USP1/UAF1 deubiquitinase complex; O94782; recombinant USP1/UAF1, Ub-Rhodamine cleavage fluorescence; Potency, µM (doses to about 57.1 µM), for the others: at the highest dose activity change, negative = inhibition, actives largely listed as inhibitors; 390,000 compounds, 0.23% hits; AID 743255; further: potency means the concentration at half of the fitted maximal effect; nearly all actives have a fitted effect of over 60% in size
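USP1/UAF1 complex at 1 nM was preincubated with compound for 15 min at room temperature, then Ub-Rho substrate (150nM final) was added. Fluorescence (480/540 nm) was read kinetically, 6 reads every 60 seconds.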
PLK1 PBD block – PLK1 (human) polo-box domain binding inhibition; P53350; Plk1 PBD binding of FITC phosphopeptide, fluorescence polarization; Potency, µM, inactives show max response, negative = inhibition, most hits filed as inhibitors; 360,000 compounds, 2.8% hits; AID 720504; further: potency means the concentration at half of the fitted maximal effect; series mostly up to about 57 µM; nearly all actives have a fitted effect of over 65% in size
WRN helicase inh – WRN helicase (human) inhibition. WRN helicase unwinding, fluorescent forked duplex, kinetic. Potency, µM (top dose mostly 114 µM), for the others: top-dose activity change, negative = inhibition, usual class: inhibitors. AID 651768. 360,000 compounds, 0.46% hits. Q14191; further: potency means the concentration at half of the fitted maximal effect; nearly all actives have a fitted effect of over 55% in size
Target sequence (Q14191 whole entry, looked up): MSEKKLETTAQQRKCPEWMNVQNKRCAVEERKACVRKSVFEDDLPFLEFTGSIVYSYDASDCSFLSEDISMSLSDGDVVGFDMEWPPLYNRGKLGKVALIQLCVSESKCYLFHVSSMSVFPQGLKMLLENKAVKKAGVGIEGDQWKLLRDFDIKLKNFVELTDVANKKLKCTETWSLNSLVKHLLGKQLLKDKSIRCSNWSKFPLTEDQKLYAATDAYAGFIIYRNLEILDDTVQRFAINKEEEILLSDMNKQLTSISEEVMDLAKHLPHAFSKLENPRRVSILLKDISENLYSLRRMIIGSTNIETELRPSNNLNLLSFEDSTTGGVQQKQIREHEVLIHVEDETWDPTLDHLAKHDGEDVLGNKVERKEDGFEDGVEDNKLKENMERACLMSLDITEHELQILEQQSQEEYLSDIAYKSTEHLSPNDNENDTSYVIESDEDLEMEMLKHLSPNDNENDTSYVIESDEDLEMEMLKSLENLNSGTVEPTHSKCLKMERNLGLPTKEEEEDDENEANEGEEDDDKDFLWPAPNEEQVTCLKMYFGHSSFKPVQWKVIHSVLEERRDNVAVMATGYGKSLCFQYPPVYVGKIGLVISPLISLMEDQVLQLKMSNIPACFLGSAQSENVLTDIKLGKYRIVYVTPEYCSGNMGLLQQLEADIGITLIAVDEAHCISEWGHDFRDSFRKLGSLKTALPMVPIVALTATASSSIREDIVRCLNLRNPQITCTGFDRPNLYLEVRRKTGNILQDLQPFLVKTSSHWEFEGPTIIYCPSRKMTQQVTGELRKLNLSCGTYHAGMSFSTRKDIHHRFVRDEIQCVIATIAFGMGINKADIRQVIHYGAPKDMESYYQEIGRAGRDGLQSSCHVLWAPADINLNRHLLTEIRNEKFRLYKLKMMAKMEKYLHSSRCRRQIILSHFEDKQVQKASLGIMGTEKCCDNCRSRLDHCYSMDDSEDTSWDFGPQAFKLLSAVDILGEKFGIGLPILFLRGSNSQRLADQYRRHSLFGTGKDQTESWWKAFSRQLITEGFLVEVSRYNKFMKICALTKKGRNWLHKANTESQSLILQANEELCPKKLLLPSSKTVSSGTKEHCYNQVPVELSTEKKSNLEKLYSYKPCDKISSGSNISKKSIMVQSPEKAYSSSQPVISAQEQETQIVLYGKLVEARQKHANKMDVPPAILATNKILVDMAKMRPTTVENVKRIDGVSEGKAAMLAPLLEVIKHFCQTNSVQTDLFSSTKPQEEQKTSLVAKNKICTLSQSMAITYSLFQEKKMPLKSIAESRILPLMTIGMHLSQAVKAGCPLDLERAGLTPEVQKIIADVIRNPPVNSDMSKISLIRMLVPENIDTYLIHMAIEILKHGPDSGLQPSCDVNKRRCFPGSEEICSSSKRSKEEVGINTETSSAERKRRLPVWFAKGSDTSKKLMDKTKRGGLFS
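Enzyme (20 nM final) and test compound sit together 15 min at room temperature before substrate addition. Substrate is a single-forked duplex oligonucleotide (100 nM) labelled with fluorophore and quencher, with 2 mM ATP; helicase unwinding raises red fluorescence, read kinetically.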
USP2a inh – inhibitors of human ubiquitin-specific protease USP2a | AID 463254 | USP2 core, Ub-CHOP2 coupled fluorogenic reporter, 485/531 | O75604 | 330,000 compounds, 0.01% hits | Potency, µM (top dose mostly 38.3 µM), inactives show top-dose activity change, negative = inhibition, usual class: inhibitors;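 further: potency means the concentration at half of the fitted maximal effect; plate controls were DMSO wells for no effect and full inhibition by NEM control for full effect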
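Deubiquitinase activity read as fluorescence (485/531 nm) after Ub-CHOP2 cleavage activates the enterokinase reporter on its substrate; USP2 core 10nM, Ub-CHOP2 and substrate 25nM each, 30min compound preincubation then 60min RT; data normalized to NEM, curves fitted.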
PI5P4Ka inh – PI5P4K alpha (human) kinase inhibition; P48426; max response, %; PI5P4Kalpha enzyme, ADP-Glo luminescence, 60 min; stronger effect = lower value; AID 652105; 330,000 compounds, 1.2% hits; active means max response of -50% or lower; inconclusive means between -30% and -50%; inactive means -30% or higher; further: value at the top dose of about 77 µM
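Single end-point luminescence (ADP-Glo) quantified ADP from PI5P4Kalpha turnover; ATP 5 microM final, 1 h at RT, 0.1% CHAPS and 0.28 mM EGTA in HEPES pH 7.4.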
* = called active by the depositor; ? = inconclusive; / = no result shown; [ ] = remark or other dose. Unless noted, the call rests on the fitted dose curve; in most records, active means well fitted curve in the direction sought with a large enough effect; inconclusive means small, poorly fitted or top-dose-only effect, or another doubt; inactive means no such curve, though single readings can be large; an effect the other way counts as inactive or inconclusive. Unless noted, on the % scale 0 is the no-effect control and ±100 the full control effect.

SMILES	USP1-UAF1 inh	PLK1 PBD block	WRN helicase inh	USP2a inh	PI5P4Ka inh
O=C1CCCCCN1Cc1ccccc1	3.7%	29.9µM*	10.0%	-9.7%	1.3
COc1cc2c(cc1OC)C(COc1ccc3c(C)cc(=O)oc3c1)N(C(=O)c1ccccc1F)CC2 (stereo unspecified)	-7.4%	/	/	/	/
COc1ccccc1CNC(=O)c1ccc(-c2nc(CS(=O)c3ccc(C)cc3)c(C)o2)cc1 (stereo unspecified)	-3.9%	/	/	/	/
CC(C)NC(=O)c1ccc(CSCc2ccccc2Cl)o1	?	-8.1%	9.7%	1.7%	-1.4
NC(=O)CCCc1nc(-c2ccccc2Cl)no1	-17.7%	0.1%	-1.4%	1.0%	/
CCOC(=O)c1c(C)oc2c1c1c(c3ccccc32)OCN(CCCC(=O)O)C1	-26.7%	10.6µM*	-9.2%	1.4%	-15.4
COc1ccc(Cn2c(CO)cnc2SCc2ccc(C)cc2)cc1	10.7%	/	/	/	/
COc1ccc([N+](=O)[O-])cc1NC(=S)NC(NC(C)=O)C(Cl)(Cl)Cl (stereo unspecified)	-8.5%	26.7µM*	5.6%	4.6%	-4.1
O=C1S/C(=C\C=C\c2ccco2)C(=O)N1c1ccc(O)cc1	-11.0%	-8.3%	?	?	-87.1*
O=C1C(Cl)=C(Nc2ccccc2)C(=O)c2ccccc21	-25.1%	-15.0%	-5.7%	2.5%	3.9
Cc1cccc(NC(=O)C2CCN(S(=O)(=O)c3ccc(F)cc3)CC2)c1C	-10.3%	/	/	/	/
COc1ccc(/C=C(\C#N)C(=O)c2cccn2C)cc1	-21.2%	-9.6%	-3.5%	5.0%	-0.4
O=C1NC(=O)/C(=C\c2ccc(Oc3cnccn3)cc2)S1	-21.3%	-4.9%	-7.6%[57.1 µM]	1.7%	-3.0
COCCNC(=S)Nc1ccc(N2CCOCC2)c(S(=O)(=O)Nc2ccccc2OC)c1	-29.6%	21.2µM*	-8.4%	-0.5%	-16.0
COc1ccc(S(=O)(=O)N2CCCC(C(=O)NCCC(C)C)C2)cc1 (stereo unspecified)	2.6%	23.8µM*	-28.3%	3.6%	-7.5
CC1CCN(C(=S)c2ccc3c(c2)OCO3)CC1	-15.1%	-5.3%	2.7%	4.0%	/
COC(=O)N1C(=O)[C@](c2ccccc2)(C(C)C)N1C(=O)OC	-15.4%	?	1.9%	0.6%	0.7
COc1c(-c2ccc(O)c(O)c2)oc2cc(O)cc(O)c2c1=O	-16.9%	-6.7%	31.6µM*	-0.8%	?
CCC(=O)NC(=S)Nc1cccc(NC(=O)c2ccccc2Cl)c1	-20.2%	26.7µM*	1.6%	3.8%	-8.0
Cc1ccc(S(=O)(=O)N/N=C2/CC(c3ccccc3)Oc3ccccc32)cc1[N+](=O)[O-] (stereo unspecified)	-9.2%	11.9µM*	-27.0%	-13.0%	0.7
COc1ccc(C2(CNC(=O)c3cccc([N+](=O)[O-])c3)CCOCC2)cc1OC	1.5%	15µM*	4.7%	1.1%	-11.0
N#CC1=C(N)N2C(=C(C#N)C1c1ccc(Br)cc1)Nc1ccccc12 (stereo unspecified)	-21.6%	26.7µM*	-6.1%[11.6 µM]	2.3%	-24.8
O=C1c2ccccc2S(=O)N1c1cccc(F)c1 (stereo unspecified)	-4.4%	23.8µM*	3.5%	/	?
CCOc1ccc2nc(N3CCCC(C(=O)Nc4ccc(OC)c(Cl)c4)C3)sc2c1 (stereo unspecified)	-17.0%	/	/	/	/
O=C(COC(=O)C1CCC(=O)N1)Nc1ccccc1Br (stereo unspecified)	-17.9%	21.2µM*	6.0%	-0.1%	-24.0
SMILES	USP1-UAF1 inh	PLK1 PBD block	WRN helicase inh	USP2a inh	PI5P4Ka inh
COc1cc(/C=C2\SC(=S)N(NC(=O)c3ccncc3)C2=O)ccc1O	?	39.5%	50.1µM*	1.1%	-19.3
O=C(NCc1ccco1)c1cccc(NC(=O)c2ccccc2)c1	-14.7%	-10.6%	1.6%	3.1%	-0.4
CCOc1cc(-c2nn3cnnc3s2)cc(OCC)c1OCC	-15.9%	3.77µM*	6.7%	1.4%	?
O=CNc1cc(-c2ccc(C(=O)NC3CC3)cc2)cn2c(-c3ccccc3)cnc12	/	-15.4%	-21.2%	/	-24.0
Cc1ccn2cc(CCNC(=O)COc3ccccc3)nc2c1	-31.2%	11.9µM*	3.0%	0.5%	-17.9
CC(=O)c1c(OC(=O)c2ccccc2Br)ccc2c(C)cc(=O)oc12	-15.0%	-8.0%	-7.4%	1.2%	-0.6
O=[N+]([O-])c1cccc(S(=O)(=O)c2ccc(NCCO)c([N+](=O)[O-])c2)c1	-11.6%	13.4µM*	?	3.4%	?
COc1ccccc1CNC(=O)CCNS(=O)(=O)c1ccc2[nH]c(=O)oc2c1	-23.6%	33.6µM*	-4.2%[11.6 µM]	0.4%	3.2
Cc1nc(SCC(=O)O)n[nH]1	-20.2%	3.5%	2.1%	0.4%	-0.4
COc1cccc(N2CC(C(=O)Nc3nnc(SCC(=O)NCc4ccco4)s3)CC2=O)c1 (stereo unspecified)	-14.6%	?	-30.2%	3.2%	-61.5*
Cn1c(SCC(=O)NC(c2ccccc2)c2ccccc2)nnc1-c1cccs1	-12.2%	26.7µM*	-0.7%	0.0%	-11.6
CCc1nn(Cc2c(C)cc(C)cc2C)c(=O)c2cc3cc(C)ccc3n12	-24.9%	/	/	/	/
O=C(NCC1CCCO1)c1ccc2c(c1)N(Cc1ccccc1)C(=O)CS2 (stereo unspecified)	-10.0%	29.9µM*	-9.8%	1.0%	-5.3
COC(=O)c1c(Oc2ccc(Br)cc2)nnc(-c2ccccc2)c1-c1ccccc1	-14.1%	/	/	/	/
CN(C)c1ccc(C=c2c3ccccc3n3c2c2ccccc2[n+]3C)cc1	?	23.8µM*	10µM*	/	-75.0*
COc1cccc(NS(=O)(=O)c2cc(-c3cnc(C4CC4)o3)ccc2C)c1	-12.8%	/	/	/	/
CCCCNC(=O)N1CCc2ccccc2C1	-9.2%	29.9µM*	-15.3%	3.7%	-7.4
O=C(O)c1ccc2c(c1)C(=O)N(Cc1ccco1)C2=O	-24.5%	?	-33.8%	1.2%	-69.3*
O=C(Nc1nnc(C2CC2)s1)C1Cc2ccccc2CN1C(=O)c1ccco1 (stereo unspecified)	-26.9%	26.7µM*	-5.5%	6.9%	?
COc1ccc(C(=O)N/C(=C\c2cccc3ccccc23)C(=O)N2CCN(C)CC2)cc1OC	-21.0%	-10.5%	4.5%	3.1%	-1.9
NC(Cc1ccc(O)c([N+](=O)[O-])c1)C(=O)O (stereo unspecified)	-17.2%	-4.8%	-3.5%	0.7%	-7.1
N#CC1=C(Nc2ccccc2Cl)SC2(CCCC2)NC1=O	/	?	7.9%[57.1 µM]	/	-51.0*
CCOC(=O)N1CCN(C(=O)c2ccc(CSc3ccc(Cl)cc3)cc2)CC1	?	26.7µM*	-28.6%	-6.4%	?
CCNC(=O)CSc1nnc(-c2cccc(S(=O)(=O)N(CC)CC)c2)n1CCc1ccccc1	-5.3%	21.2µM*	-8.2%	4.2%	/
Cc1cc(C(=O)Nc2ccc(Nc3ccccc3)cc2)ccc1[N+](=O)[O-]	-27.3%	3.36µM*	?	2.7%	-26.7
O=C1CCC(C(=O)NCc2cccnc2)N1 (stereo unspecified)	-9.5%	29.9µM*	1.3%	3.4%	3.1
COc1cccc(-c2nc(SCC(=O)NCC3CCCO3)c(-c3ccc(Cl)cc3)[nH]2)c1 (stereo unspecified)	5.9%	/	/	/	/
CC(=O)c1ccc(NS(=O)(=O)c2ccccc2)cc1	-9.5%	-9.0%	3.1%	1.9%	/
